Assay results published in PubChem BioAssay AID1159580 (chemical genetic matrix, 2015).
Screen size: about 5,500 compounds; about 2,000 (36%) were called active. Inconclusive results (about 18%) are left out. No stated cut-off is given here; in the data, active means normalized growth mostly below about 0.91 (no sharp cut-off); inconclusive means no clear call, values can overlap the other calls; inactive means mostly above about 0.92. This is one part of the list.

Experiment: chemical genetic growth profiling, strain panel (AID 1159580);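 further: tested at 20 µM; growth read once vehicle control cultures reached saturation at 30 °C; 1 = growth at the plate median or of vehicle wells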
Details: growth OD

Measured: normalized growth

C[N+](C)(C)CC(=O)[O-]
inactive: S. cerevisiae deletion strains, locus YJR075W, strain HOC1, stronger effect = lower value 0.977 | S. cerevisiae deletion strains, locus YKL009W, strain mrt4, stronger effect = lower value 0.972 | S. cerevisiae deletion strains, locus YKL068W, stronger effect = lower value 0.976 | S. cerevisiae deletion strains, locus YKL085W, strain MDH1 (second series), stronger effect = lower value 0.978 | S. cerevisiae deletion strains, locus YKL085W, strain MDH1, stronger effect = lower value 0.978 | S. cerevisiae deletion strains, locus YKL160W, strain elf1, stronger effect = lower value 0.995 | S. cerevisiae deletion strains, locus YKL190W, strain CNB1, stronger effect = lower value 0.976 | S. cerevisiae deletion strains, locus YKR001C, strain vps1, stronger effect = lower value 0.982 | S. cerevisiae deletion strains, locus YKR026C, strain gcn3, stronger effect = lower value 1.02 | S. cerevisiae deletion strains, locus YKR091W, strain srl3, stronger effect = lower value 0.976 | S. cerevisiae deletion strains, locus YLL001W, strain dnm1, stronger effect = lower value 0.949 | S. cerevisiae deletion strains, locus YLL026W, stronger effect = lower value 0.982 | S. cerevisiae deletion strains, locus YLL041C, strain sdh2, stronger effect = lower value 0.963 | S. cerevisiae deletion strains, locus YLR027C, strain aat2, stronger effect = lower value 0.989 | S. cerevisiae deletion strains, locus YLR039C, strain RIC1, stronger effect = lower value 0.952 | S. cerevisiae deletion strains, locus YLR058C, strain SHM2, stronger effect = lower value 1 | S. cerevisiae deletion strains, locus YLR102C, strain apc9, stronger effect = lower value 0.992 | S. cerevisiae deletion strains, locus YLR113W, strain HOG1, stronger effect = lower value 0.981 | S. cerevisiae deletion strains, locus YLR221C, strain rsa3, stronger effect = lower value 1 | S. cerevisiae deletion strains, locus YLR258W, strain gsy2, stronger effect = lower value 0.985 | S. cerevisiae deletion strains, locus YLR262C, strain YPT6 (second series), stronger effect = lower value 0.948 | S. cerevisiae deletion strains, locus YLR262C, strain YPT6, stronger effect = lower value 0.938 | S. cerevisiae deletion strains, locus YLR268W, strain sec22, stronger effect = lower value 0.96 | S. cerevisiae deletion strains, locus YLR320W, strain mms22, stronger effect = lower value 1.01 | S. cerevisiae deletion strains, locus YLR330W, strain CHS5, stronger effect = lower value 0.99 | S. cerevisiae deletion strains, locus YLR342W, strain FKS1 (second series), stronger effect = lower value 1.04 | S. cerevisiae deletion strains, locus YLR342W, strain FKS1, stronger effect = lower value 0.988 | S. cerevisiae deletion strains, locus YLR357W, strain rsc2, stronger effect = lower value 0.969 | S. cerevisiae deletion strains, locus YLR370C, strain arc18, stronger effect = lower value 0.985 | S. cerevisiae deletion strains, locus YLR371W, strain rom2, stronger effect = lower value 0.993 | S. cerevisiae deletion strains, locus YLR384C, strain iki3, stronger effect = lower value 0.967 | S. cerevisiae deletion strains, locus YLR418C, strain cdc73, stronger effect = lower value 0.99 | S. cerevisiae deletion strains, locus YML016C, strain PPZ1, stronger effect = lower value 1.01 | S. cerevisiae deletion strains, locus YML032C, strain rad52, stronger effect = lower value 0.97 | S. cerevisiae deletion strains, locus YML120C, strain ndi1, stronger effect = lower value 0.98 | S. cerevisiae deletion strains, locus YML124C, strain tub3, stronger effect = lower value 0.992 | S. cerevisiae deletion strains, locus YMR058W, strain fet3, stronger effect = lower value 0.987 | S. cerevisiae deletion strains, locus YMR078C, strain ctf18, stronger effect = lower value 0.981 | S. cerevisiae deletion strains, locus YMR125W, strain sto1, stronger effect = lower value 0.951 | S. cerevisiae deletion strains, locus YMR129W, stronger effect = lower value 0.975 | S. cerevisiae deletion strains, locus YMR205C, strain PFK2, stronger effect = lower value 0.986 | S. cerevisiae deletion strains, locus YMR223W, strain ubp8, stronger effect = lower value 1.03 | S. cerevisiae deletion strains, locus YMR231W, strain pep5, stronger effect = lower value 0.972 | S. cerevisiae deletion strains, locus YMR263W, strain SAP30, stronger effect = lower value 0.977 | S. cerevisiae deletion strains, locus YMR307W, strain GAS1, stronger effect = lower value 1.04 | S. cerevisiae deletion strains, locus YNL067W, strain RPL9B, stronger effect = lower value 0.982 | S. cerevisiae deletion strains, locus YNL071W, strain lat1, stronger effect = lower value 0.989 | S. cerevisiae deletion strains, locus YNL128W, strain TEP1, stronger effect = lower value 0.989 | S. cerevisiae deletion strains, locus YNL153C, strain GIM3, stronger effect = lower value 0.985 | S. cerevisiae deletion strains, locus YNL183C, strain NPR1, stronger effect = lower value 0.938 | S. cerevisiae deletion strains, locus YNL209W, strain ssb2, stronger effect = lower value 0.995 | S. cerevisiae deletion strains, locus YNL233W, strain BNI4, stronger effect = lower value 0.997 | S. cerevisiae deletion strains, locus YNL248C, strain rpa49, stronger effect = lower value 1.01 | S. cerevisiae deletion strains, locus YNL250W, strain rad50, stronger effect = lower value 0.991 | S. cerevisiae deletion strains, locus YNL271C, strain bni1, stronger effect = lower value 0.992 | S. cerevisiae deletion strains, locus YNL298W, strain CLA4, stronger effect = lower value 0.97 | S. cerevisiae deletion strains, locus YNL307C, strain MCK1, stronger effect = lower value 0.999 | S. cerevisiae deletion strains, locus YNL322C, strain KRE1 (second series), stronger effect = lower value 0.964 | S. cerevisiae deletion strains, locus YNL322C, strain KRE1, stronger effect = lower value 0.99 | S. cerevisiae deletion strains, locus YNR049C, strain mso1, stronger effect = lower value 0.974 | S. cerevisiae deletion strains, locus YNR052C, strain pop2, stronger effect = lower value 0.984 | S. cerevisiae deletion strains, locus YOL006C, strain TOP1, stronger effect = lower value 0.975 | S. cerevisiae deletion strains, locus YOL012C, strain htz1 0.729 | S. cerevisiae deletion strains, locus YOL147C, strain pex11, stronger effect = lower value 1 | S. cerevisiae deletion strains, locus YOR001W, strain rrp6, stronger effect = lower value 0.969 | S. cerevisiae deletion strains, locus YOR061W, strain CKA2, stronger effect = lower value 1 | S. cerevisiae deletion strains, locus YOR069W, strain VPS5, stronger effect = lower value 0.995 | S. cerevisiae deletion strains, locus YOR070C, strain gyp1, stronger effect = lower value 0.994 | S. cerevisiae deletion strains, locus YOR080W, strain dia2, stronger effect = lower value 0.951 | S. cerevisiae deletion strains, locus YOR083W, strain WHI5, stronger effect = lower value 0.971 | S. cerevisiae deletion strains, locus YOR106W, strain vam3, stronger effect = lower value 0.925 | S. cerevisiae deletion strains, locus YOR136W, strain idh2, stronger effect = lower value 0.985 | S. cerevisiae deletion strains, locus YOR144C, strain elg1, stronger effect = lower value 0.991 | S. cerevisiae deletion strains, locus YOR184W, strain ser1, stronger effect = lower value 0.989 | S. cerevisiae deletion strains, locus YOR231W, strain MKK1, stronger effect = lower value 0.986 | S. cerevisiae deletion strains, locus YOR265W, strain rbl2, stronger effect = lower value 0.985 | S. cerevisiae deletion strains, locus YOR270C, strain vph1, stronger effect = lower value 0.956 | S. cerevisiae deletion strains, locus YOR290C, strain snf2, stronger effect = lower value 1 | S. cerevisiae deletion strains, locus YOR316C, strain cot1, stronger effect = lower value 0.972 | S. cerevisiae deletion strains, locus YPL051W, strain arl3, stronger effect = lower value 0.99 | S. cerevisiae deletion strains, locus YPL055C, strain LGE1, stronger effect = lower value 0.944 | S. cerevisiae deletion strains, locus YPL078C, strain atp4, stronger effect = lower value 0.954 | S. cerevisiae deletion strains, locus YPL106C, strain sse1, stronger effect = lower value 0.982 | S. cerevisiae deletion strains, locus YPL240C, strain hsp82, stronger effect = lower value 0.976 | S. cerevisiae deletion strains, locus YPL241C, strain CIN2, stronger effect = lower value 0.999 | S. cerevisiae deletion strains, locus YPL256C, strain CLN2, stronger effect = lower value 1 | S. cerevisiae deletion strains, locus YPR119W, strain clb2, stronger effect = lower value 0.994 | S. cerevisiae deletion strains, locus YPR141C, strain kar3, stronger effect = lower value 0.979 | S. cerevisiae deletion strains, locus YPR163C, strain tif3, stronger effect = lower value 0.992 | S. cerevisiae deletion strains, locus YPR167C, strain met16, stronger effect = lower value 0.986 | S. cerevisiae deletion strains, strain wtn01, stronger effect = lower value 0.96 | S. cerevisiae strains, strain wild type, stronger effect = lower value 0.996
